Structures are written as SMILES.

In general, inhibition refers to the relative decrease from the control value, in per cent.

The target of the first assay is Solute carrier family 2, facilitated glucose transporter member 1 (Homo sapiens) (UniProt P11166). In words: ST_JUDE_LEISH: Cytotoxicity at 2uM final concentration against transgenic Leishmania Mexicana promastigotes LmGLUT1 that are glucose transport deficient and complemented with the human glucose transporter GLUT1. Activity is measured by DNA content using SYBR green in vitro. The format is functional.
Chain of Solute carrier family 2, facilitated glucose transporter member 1 (Homo sapiens) (P11166 whole entry): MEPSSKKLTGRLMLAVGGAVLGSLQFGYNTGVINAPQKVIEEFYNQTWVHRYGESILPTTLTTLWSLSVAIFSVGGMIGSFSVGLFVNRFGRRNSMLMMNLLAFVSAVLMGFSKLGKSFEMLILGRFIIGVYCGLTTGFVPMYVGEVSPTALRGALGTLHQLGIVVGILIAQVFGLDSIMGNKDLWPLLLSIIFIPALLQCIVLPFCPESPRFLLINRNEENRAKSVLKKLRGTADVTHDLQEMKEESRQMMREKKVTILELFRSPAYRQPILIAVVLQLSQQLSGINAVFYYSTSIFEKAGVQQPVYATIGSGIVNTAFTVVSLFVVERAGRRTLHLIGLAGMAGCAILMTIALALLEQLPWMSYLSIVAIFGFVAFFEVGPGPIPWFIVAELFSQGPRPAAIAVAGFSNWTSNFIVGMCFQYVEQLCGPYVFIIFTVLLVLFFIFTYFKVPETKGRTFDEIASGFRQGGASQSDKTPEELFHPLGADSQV
Regarding `Cc1cccc2nc(-c3ccc(-c4ccc(NC(=O)NCc5ccc(F)cc5)cc4)cc3)[nH]c12`, the inhibition is 0.56%.

For the compound `Cc1cccc2nc(-c3ccc(-c4ccc(CN5CCN(c6ccncc6)CC5)cc4)s3)[nH]c12`, the inhibition came out at 2.98%.

Turning to `N#Cc1ccc(-c2ccc(C(=O)NCCCCN3CC=C(c4ccc5c(c4OCC4CC4)CCCC5)CC3)cc2)cc1`, the inhibition stood at 0.36%.

With `COc1cc2c(=O)c(Cc3ccc(Cl)cc3)c(C)[nH]c2cc1F`, the inhibition came out at 2.09%.

`CN(c1ncc(-c2cccc(CNCc3ccccc3O)c2)cn1)C1CCCCC1`: the inhibition was -1.25%.

For the compound `CC1(C)NC(N)=NC(=N)N1OCCCOc1ccc(N)cc1`, the inhibition was -1.98%.

As for `O=[N+]([O-])c1c(O)nc2c(c1O)CCC2`, the inhibition turned out to be 4.52%.

As to `CS(=O)(=O)N(c1ccc(F)cc1)c1cc(C(=O)N[C@@H](Cc2ccccc2)[C@H](O)CNCc2cccc(C(F)(F)F)c2)cc(N2CCCC2=O)c1`, the inhibition stood at 1.67%.

As to `Cc1cccc2nc(-c3cccc(-c4ccc(NC(=O)CCc5c[nH]cn5)cc4)c3)[nH]c12`, the inhibition came out at 7.76%.

Regarding `COc1ccc2ncc(F)c(NC(=O)C3CCC(NCc4cc5c(F)cccc5[nH]4)CC3)c2n1` (stereo unspecified), the inhibition stood at 77.5%.

As for `O=C(NCCCc1ccccc1)c1ccc(O)c(-c2cc(Cl)cc(Cl)c2)c1`, the inhibition amounted to 4.73%.

On to `Cc1nc(C)c(-c2ccc(Cl)cc2Cl)c(O)c1Br`, for which the inhibition came out at 1.43%.

With `O=C(/C=C/c1ccc(Cl)c(Cl)c1)NCCCCCN1CCC(NC(=O)NC2CCCCC2)CC1`, the inhibition stood at 1.02%.

Turning to `C=CCc1cc(OC)ccc1OCCCOc1c(C)nc(N)nc1N`, the inhibition turned out to be 78.2%.

Take `Cc1cc(F)ccc1Oc1nc(Nc2ccc(N3CCOCC3)c(F)c2)nc2c1S(=O)(=O)CCC2`: the inhibition came to 6.48%.

As for `CS(=O)(=O)NCCCNCc1cccc(-c2ccc(-c3nc4cc(C(F)(F)F)ccc4[nH]3)cc2)c1`, the inhibition came out at 7.6%.

Regarding `CCC(O)c1ccc(Br)cc1NC(=O)c1cccc(Cl)c1` (stereo unspecified), the inhibition was -1.21%.

`CCN(CC)CCn1c(=N)n(CC(O)c2ccc(Cl)c(Cl)c2)c2ccccc21` (stereo unspecified): the inhibition worked out at 7.87%.

As for `CC(=O)Nc1ccc(CN(Cc2ccc(C)cc2)Cc2cccc(Oc3ccccc3)c2)cc1`, the inhibition came out at 2.75%.

On to `Cc1noc(C)c1-c1ccc2c(Nc3cccc4c3-c3ccccc3C4=O)c(C(=O)NCc3ccccc3I)cnc2c1`, for which the inhibition is 3.15%.

Consider `COc1ccc2nccc([C@@H](O)CN3CCC(NC(=O)Cn4nc(-c5ccc(C(F)(F)F)cc5)ccc4=O)CC3)c2c1`, for which the inhibition came out at 4.01%.

In the case of `CCCN1CCN(CC(O)CNC(=O)Nc2ccc(Br)cc2)CC1` (stereo unspecified), the inhibition amounted to 3.68%.

With `Cc1[nH]c(C)c(-c2ccc(OCc3cc(C(F)(F)F)cc(C(F)(F)F)c3)nc2)c(=O)c1Br`, the inhibition was 10.1%.

On to `COc1ccccc1C(=O)Nc1ccc(Nc2nc(C)cc(N3CCOCC3)n2)cc1`, for which the inhibition was 4.83%.

In the case of `Cc1cc(=O)c(-c2ccc(Oc3ccc(C(F)(F)F)cc3)cc2)c(C)n1O`, the inhibition is -1.23%.

As to `O=C(/C=C/c1ccc(Cl)c(Cl)c1)NCCCCCN1CCC(CCNC(=O)c2snnc2-c2ccccc2)CC1`, the inhibition came to 0.24%.

For `CCN(CC)CCN(Cc1ccc(-c2ccc(C(F)(F)F)cc2)cc1)C(=O)Cn1c(CCc2cccc(F)c2F)cc(=O)c2c1CCCC2`, the inhibition is 11.6%.

Regarding `O=C(NCCc1ccccc1)N(Cc1ccccc1-c1ccc(CNCCc2ccccc2)cc1)C1CCN(Cc2ccccc2)CC1`, the inhibition amounted to 7.2%.

Consider `Cc1cc(N/N=C/c2ccccc2[N+](=O)[O-])c2cc(F)ccc2n1`, for which the inhibition is 2.14%.

Consider `O=C(CCCCCNC(=O)c1ccc(O)c(-c2ccc(Cl)c(Cl)c2)c1)NCCN1CCOCC1`, for which the inhibition was determined as 4.35%.

With `COc1cccc(OC)c1OCCCON1C(=N)N=C(N)NC1(C)C`, the inhibition turned out to be 1.91%.

Take `CSC1=NC(=Nc2c(C)cccc2C)C2(CCCCC2)N1c1ccccc1Cl`: the inhibition is -1.1%.

`CN(C)C(S)=NN=Cc1cccc(O)c1O`: the inhibition turned out to be 6.64%.

On to `COc1cc2c(cc1C(F)(F)F)N(C(=O)Nc1cccc(-c3ccc(CN(C)C)cc3)c1)CC2`, for which the inhibition was 22.1%.

On to `CCN(CC)CCCC(C)N=c1cc(C=Cc2ccc([N+](=O)[O-])cc2)[nH]c2ccc(OC)cc12` (stereo unspecified), for which the inhibition was determined as 2.45%.

For the compound `COc1ccc2nccc([C@@H](O)CN3CCC(NCCNc4ccccn4)CC3)c2c1`, the inhibition is 8.79%.

For `Cc1nc(C)c(-c2ccc(-c3ccc(F)cc3)cc2)c(O)c1Br`, the inhibition is 0.18%.

Turning to `CS(=O)(=O)c1ccc(CNCc2cccc(-c3cccc(-c4nc5cc(F)ccc5[nH]4)c3)c2)cc1`, the inhibition is 2.4%.

The target of a further assay is Hexose transporter 1 (Plasmodium falciparum) (UniProt O97467). In words: ST_JUDE_LEISH: Cytotoxicity at 2uM final concentration against transgenic Leishmania Mexicana promastigotes LmPfHT that are glucose transport deficient and complemented with the Plasmodium falciparum hexose transporter. Activity is measured by DNA content using SYBR green in vitro. The format is functional.
Take `Cc1cccc2nc(-c3ccc(-c4ccc(NC(=O)NCc5ccc(F)cc5)cc4)cc3)[nH]c12`: the inhibition turned out to be 0.89%.

Turning to `Cc1cccc2nc(-c3ccc(-c4ccc(CN5CCN(c6ccncc6)CC5)cc4)s3)[nH]c12`, the inhibition amounted to 2.29%.

As to `N#Cc1ccc(-c2ccc(C(=O)NCCCCN3CC=C(c4ccc5c(c4OCC4CC4)CCCC5)CC3)cc2)cc1`, the inhibition came to 1.41%.

With `COc1cc2c(=O)c(Cc3ccc(Cl)cc3)c(C)[nH]c2cc1F`, the inhibition was determined as 3.31%.

As for `CN(c1ncc(-c2cccc(CNCc3ccccc3O)c2)cn1)C1CCCCC1`, the inhibition is -0.2%.

`CC1(C)NC(N)=NC(=N)N1OCCCOc1ccc(N)cc1`: the inhibition is -0.16%.

`O=[N+]([O-])c1c(O)nc2c(c1O)CCC2`: the inhibition amounted to 4.36%.

For the compound `CS(=O)(=O)N(c1ccc(F)cc1)c1cc(C(=O)N[C@@H](Cc2ccccc2)[C@H](O)CNCc2cccc(C(F)(F)F)c2)cc(N2CCCC2=O)c1`, the inhibition is -0.54%.

As for `Cc1cccc2nc(-c3cccc(-c4ccc(NC(=O)CCc5c[nH]cn5)cc4)c3)[nH]c12`, the inhibition turned out to be 9.49%.

`COc1ccc2ncc(F)c(NC(=O)C3CCC(NCc4cc5c(F)cccc5[nH]4)CC3)c2n1` (stereo unspecified): the inhibition was determined as 80.8%.

Regarding `O=C(NCCCc1ccccc1)c1ccc(O)c(-c2cc(Cl)cc(Cl)c2)c1`, the inhibition came out at 4.32%.

With `Cc1nc(C)c(-c2ccc(Cl)cc2Cl)c(O)c1Br`, the inhibition was 0.95%.

For the compound `O=C(/C=C/c1ccc(Cl)c(Cl)c1)NCCCCCN1CCC(NC(=O)NC2CCCCC2)CC1`, the inhibition is 0.4%.

As to `C=CCc1cc(OC)ccc1OCCCOc1c(C)nc(N)nc1N`, the inhibition came out at 77.6%.

In the case of `Cc1cc(F)ccc1Oc1nc(Nc2ccc(N3CCOCC3)c(F)c2)nc2c1S(=O)(=O)CCC2`, the inhibition amounted to 7.33%.

On to `CS(=O)(=O)NCCCNCc1cccc(-c2ccc(-c3nc4cc(C(F)(F)F)ccc4[nH]3)cc2)c1`, for which the inhibition worked out at 3.88%.

On to `CCC(O)c1ccc(Br)cc1NC(=O)c1cccc(Cl)c1` (stereo unspecified), for which the inhibition was 1.01%.

In the case of `CCN(CC)CCn1c(=N)n(CC(O)c2ccc(Cl)c(Cl)c2)c2ccccc21` (stereo unspecified), the inhibition was 5.43%.

In the case of `CC(=O)Nc1ccc(CN(Cc2ccc(C)cc2)Cc2cccc(Oc3ccccc3)c2)cc1`, the inhibition worked out at 3.12%.

For `Cc1noc(C)c1-c1ccc2c(Nc3cccc4c3-c3ccccc3C4=O)c(C(=O)NCc3ccccc3I)cnc2c1`, the inhibition worked out at 2.33%.

In the case of `COc1ccc2nccc([C@@H](O)CN3CCC(NC(=O)Cn4nc(-c5ccc(C(F)(F)F)cc5)ccc4=O)CC3)c2c1`, the inhibition amounted to 3.03%.

With `CCCN1CCN(CC(O)CNC(=O)Nc2ccc(Br)cc2)CC1` (stereo unspecified), the inhibition is 4.03%.

For `Cc1[nH]c(C)c(-c2ccc(OCc3cc(C(F)(F)F)cc(C(F)(F)F)c3)nc2)c(=O)c1Br`, the inhibition was determined as 10.2%.

Regarding `COc1ccccc1C(=O)Nc1ccc(Nc2nc(C)cc(N3CCOCC3)n2)cc1`, the inhibition is 4.3%.

With `Cc1cc(=O)c(-c2ccc(Oc3ccc(C(F)(F)F)cc3)cc2)c(C)n1O`, the inhibition was -2.25%.

`O=C(/C=C/c1ccc(Cl)c(Cl)c1)NCCCCCN1CCC(CCNC(=O)c2snnc2-c2ccccc2)CC1`: the inhibition amounted to 4.7%.

Take `CCN(CC)CCN(Cc1ccc(-c2ccc(C(F)(F)F)cc2)cc1)C(=O)Cn1c(CCc2cccc(F)c2F)cc(=O)c2c1CCCC2`: the inhibition was 12.3%.

Turning to `O=C(NCCc1ccccc1)N(Cc1ccccc1-c1ccc(CNCCc2ccccc2)cc1)C1CCN(Cc2ccccc2)CC1`, the inhibition came out at 8.75%.

With `Cc1cc(N/N=C/c2ccccc2[N+](=O)[O-])c2cc(F)ccc2n1`, the inhibition was determined as 1.95%.

With `O=C(CCCCCNC(=O)c1ccc(O)c(-c2ccc(Cl)c(Cl)c2)c1)NCCN1CCOCC1`, the inhibition is 3.57%.

For the compound `COc1cccc(OC)c1OCCCON1C(=N)N=C(N)NC1(C)C`, the inhibition amounted to 1.49%.

Take `CSC1=NC(=Nc2c(C)cccc2C)C2(CCCCC2)N1c1ccccc1Cl`: the inhibition was -1.21%.

Turning to `CN(C)C(S)=NN=Cc1cccc(O)c1O`, the inhibition came to 6.87%.

Turning to `COc1cc2c(cc1C(F)(F)F)N(C(=O)Nc1cccc(-c3ccc(CN(C)C)cc3)c1)CC2`, the inhibition worked out at 10.2%.

Turning to `CCN(CC)CCCC(C)N=c1cc(C=Cc2ccc([N+](=O)[O-])cc2)[nH]c2ccc(OC)cc12` (stereo unspecified), the inhibition amounted to 5.16%.

On to `COc1ccc2nccc([C@@H](O)CN3CCC(NCCNc4ccccn4)CC3)c2c1`, for which the inhibition came to 9.69%.

Regarding `Cc1nc(C)c(-c2ccc(-c3ccc(F)cc3)cc2)c(O)c1Br`, the inhibition was -0.09%.

Consider `CS(=O)(=O)c1ccc(CNCc2cccc(-c3cccc(-c4nc5cc(F)ccc5[nH]4)c3)c2)cc1`, for which the inhibition was 0.6%.

(Values after ChEMBL document CHEMBL3433997, “St. Jude Leishmania screening dataset” (2016).)
